Experimental data reported in paper PMC13494018.
Values without a mark were called inactive. The rule behind the calls is not given here.

B1: design_616_e8336982-fa4d-4d7c-b06f-9007953e1994_1845_dldesign_0_cycle1_af2pred (protein)
chain: MEEEERKKKREKAEELLAKAKEHIEAAAKQGALGDGLKFATEVVREATELDPELGEEVAKRVQQLLAEQSRQAIA
B2: design_617_b3fadc1d-0db4-4da8-8433-818493aa2ab2_117_dldesign_0_cycle1_af2pred (protein)
chain: AEKDEEAKKLVEKAKELAEAGLQTAQATGNVALAQAAANMAKALAKEAIRLAEDEKVKEEAKKEAKQAEKALKQAKA
B3: design_616_e8336982-fa4d-4d7c-b06f-9007953e1994_1297_dldesign_0_cycle1_af2pred (protein)
chain: DPTAEAAARSAEARALRERGAAAGPEAAAVAEAAALAAQRANYYYLISYGDPSAAEAAAKAAEAEAEARELRAELEKLLAEAE
B4: design_616_e8336982-fa4d-4d7c-b06f-9007953e1994_2036_dldesign_0_cycle1_af2pred (protein)
chain: GAEELAAEARKAYNEMLELLEKAKETGKTEEYVKKAAEIGRANPIAGQMAMNTVAARDPELAAKLRKAMA
B5: design_617_b3fadc1d-0db4-4da8-8433-818493aa2ab2_734_dldesign_0_cycle1_af2pred (protein)
chain: MAEEIIREATRVATEAARLAVKYGNEVANKALALAVEAMELAASGENAEEAKKKLEEAKKLLEEAKKIAKEKE
B6: design_616_e8336982-fa4d-4d7c-b06f-9007953e1994_1719_dldesign_0_cycle1_af2pred (protein)
chain: AEAAGKAAAAAIELSREMLRIAREAGNEEVIAIAQRATAAFNQAMLDKKAGIERLKEVAKEAEELPEGKPVAELVKKAIKAFEA
B7: design_617_b3fadc1d-0db4-4da8-8433-818493aa2ab2_588_dldesign_0_cycle1_af2pred (protein)
chain: AAAEAAKLQAERDALIKKALEAIEEASALAKELGNQEALALVHKSLTLIAKSLGADAETGLKLAKEALKAAEAALALLKKA
B8: design_616_e8336982-fa4d-4d7c-b06f-9007953e1994_1398_dldesign_0_cycle1_af2pred (protein)
chain: PREEVERLEREVREARKRAEAATTVEQAGEAALEALEAEARARRLAEELRARGGDEELAERAERVAEEARAVFLFAAGKAIELAKA
B9: design_616_e8336982-fa4d-4d7c-b06f-9007953e1994_1282_dldesign_0_cycle1_af2pred (protein)
chain: AAALEVTRRTIFAMADHAYKSENLETAKAIMKTLGQIAVAAGEEVLKEAREYIEKLAKESTEEKAKALLEGFEEGVAEAKA
B10: design_616_e8336982-fa4d-4d7c-b06f-9007953e1994_1495_dldesign_0_cycle1_af2pred (protein)
chain: SEAELAKKFEEGLKKVEEAKKYAKKVEAKDPEKGKKLKELAGEAANAVLRGYAIPEKAEEEWAKVEKIYEEAKKIAA
B11: design_616_e8336982-fa4d-4d7c-b06f-9007953e1994_1227_dldesign_0_cycle1_af2pred (protein)
chain: SSGAQLVTTAGAVILAQVPPAAHPYVEAATAAGVAEGVEAFLSGLQEARKALSPEDAAVLLAATTAGLAAGAKAVIA
B12: design_616_e8336982-fa4d-4d7c-b06f-9007953e1994_2287_dldesign_0_cycle1_af2pred (protein)
chain: TPEQLKQAAKQALAAAKALVKNAKQASLEDAKKLAEVAKDLTENAIKAAAKAGPEAEKEAKAKAEEIKKAAEEAIAAKEA
B13: design_616_e8336982-fa4d-4d7c-b06f-9007953e1994_1969_dldesign_0_cycle1_af2pred (protein)
chain: GEEEKEKKKERFEEILKKAIEGKATKEEIEQAALDGVAYDGGEAVLALLKAYAEAKDPEVRKYLAQALALAARLTAAKLRA
B14: design_616_e8336982-fa4d-4d7c-b06f-9007953e1994_1745_dldesign_0_cycle1_af2pred (protein)
chain: APLEAVAKEAAEIAAKELPEASLEDALLVAEALLNPEKAKEYFAEVKKRLSPEDAARLFQTVGKAFSQLSLKLQAALAA
B15: design_616_e8336982-fa4d-4d7c-b06f-9007953e1994_2109_dldesign_0_cycle1_af2pred (protein)
chain: AAAAQAAAADAALAAATSMLEKAKEMAATNPESAKKAATVAVDLANYAIALPAATPEQKAQAQKIKEEAEALIASL
B16: design_616_e8336982-fa4d-4d7c-b06f-9007953e1994_2209_dldesign_0_cycle1_af2pred (protein)
chain: NAEAGKYLEEALKLAAEAQKAAAANPAVAPEVIAQASRLVAEAAKAALAGDTKAAKEYLEKMKELRDAAKAALAAA
B17: design_616_e8336982-fa4d-4d7c-b06f-9007953e1994_1403_dldesign_0_cycle1_af2pred (protein)
chain: GAARAAELQGKADYLLAKSYADAALKSPDPEKAAELLKKAKEYAERALEDPVGAPYGEKALKYIEEVEKAL
B18: design_616_e8336982-fa4d-4d7c-b06f-9007953e1994_2162_dldesign_0_cycle1_af2pred (protein)
chain: MLTPEQLQASINAIKAATRKAVEMARAGNEESAEKLLEVARDIAEALLKTDPEAGKEALKIVEEGEEEARKAAEEVRA
B19: design_616_e8336982-fa4d-4d7c-b06f-9007953e1994_1415_dldesign_0_cycle1_af2pred (protein)
chain: AAAALAAAVAAAKEIAADLSPEDQAIVVTAAVLAVTGAGLGQAIELARAHPAISAAIMGAAARAQAAVLAAA
B20: design_616_e8336982-fa4d-4d7c-b06f-9007953e1994_2432_dldesign_0_cycle1_af2pred (protein)
chain: NQTKSLAQGAIAMAEAIAEELRRLGDEESAKKVEEMAKEAKKLIEEGKYEEALKVATEGVAYGAERVAALR
B21: design_616_e8336982-fa4d-4d7c-b06f-9007953e1994_1883_dldesign_0_cycle1_af2pred (protein)
chain: NAEVAKLLGQIIDELQAAQAAAAAGDLKAAAKEAQKAAEAAGKIGDPEKGKELAAGAKADPSKAVEYARQALSIASAAAIKIAA
B22: design_616_e8336982-fa4d-4d7c-b06f-9007953e1994_1400_dldesign_0_cycle1_af2pred (protein)
chain: AAAAVAIADKTIAALARQARRLAEEAIRDPDPERARRLVESAEELVRVAEDIAEAMGASPEAKEAVRRAREEVERAREVVER
B23: design_616_e8336982-fa4d-4d7c-b06f-9007953e1994_1848_dldesign_0_cycle1_af2pred (protein)
chain: GMAEKEKEYEEKLKEYKAKAKEAAKLTVEDPEAGAKKFKEIIEKAAKDFPERAKEIEEELLKVYREALAAAARAAIAAARA
B24: design_616_e8336982-fa4d-4d7c-b06f-9007953e1994_2365_dldesign_0_cycle1_af2pred (protein)
chain: DVGAATVAAVNATAAAALAAVKEAAKLSPEEAKAATGAALAALADTVGQANKAALAHPEHSAQIVGTGVDALAAVQAAADEAIAKAKA
B25: design_616_e8336982-fa4d-4d7c-b06f-9007953e1994_1846_dldesign_0_cycle1_af2pred (protein)
chain: AQAEKEAAAAKAKRLLDQLKEFGALAVTAAAASAQQGQAYLAMARQLAANAKEEAKKTGEEGKELAAQAEATLAAAEAGVAAALAAA
B26: design_616_e8336982-fa4d-4d7c-b06f-9007953e1994_2198_dldesign_0_cycle1_af2pred (protein)
chain: MEEERRKKAEELLEKATKELKAMQAQAEALAKAGDIGAATQLVVDAARYGAEVTREAEKIDPEVAEKMAEVTNKIIAAALKALTAYAA
B27: design_617_b3fadc1d-0db4-4da8-8433-818493aa2ab2_636_dldesign_0_cycle1_af2pred (protein)
chain: TATLKEILAKVEKALELLKNASPETLNQALSLLTQAWALANKVDPAVAAAINAAIAALVDGMAKGVEVASKEGSAAAEKAIAAVKAAI
B28: design_617_b3fadc1d-0db4-4da8-8433-818493aa2ab2_655_dldesign_0_cycle1_af2pred (protein)
chain: AEEEERLRRQAEGLYELTKAVAEYLAKNPAAAEQAKALKEKAEKAFEEGMKEHPAEAIRRLQAVLNEASRAAIAASA
B29: design_616_e8336982-fa4d-4d7c-b06f-9007953e1994_1901_dldesign_0_cycle1_af2pred (protein)
chain: AAAARAAAAALAAEAIAAAAAAVAADPAAAAIIHAQAERARGGDAATAVRAAQAAGVLAAVLAGDEALAAAVTRRAAALLAA
B30: design_617_b3fadc1d-0db4-4da8-8433-818493aa2ab2_49_dldesign_0_cycle1_af2pred (protein)
chain: SKLSEEAKKKAEEYLKKAEEAYKLAKEDPAAGQAKLSEILTKAMEAQTEFYKKDPSNKEALDYLNKTIQTITKYLVEAAKL
B31: design_616_e8336982-fa4d-4d7c-b06f-9007953e1994_1780_dldesign_0_cycle1_af2pred (protein)
chain: MASLAQGVINMVRSLAELAIKASPEEAAKLAAEAADIAIAGGEQFGAETAEEAAKILEEAAKAKPEVAPYAERVKKKLKEL
B32: design_617_b3fadc1d-0db4-4da8-8433-818493aa2ab2_522_dldesign_0_cycle1_af2pred (protein)
chain: ADPAQASQQALNAAKAAIKSAARAAKAGNLEDAKKLAEVAADLIAQASPEQAAEALKVAKEEAAEVPEIAEYMISKAEAALAQAKARA
B33: design_616_e8336982-fa4d-4d7c-b06f-9007953e1994_2151_dldesign_0_cycle1_af2pred (protein)
chain: GAAAAAEETAKKVAKYLVKGDAEEAAKEALKGHTKNQAQHIVLRAANLAAKETGKSQSIYAKAAEAIALIEA
B34: design_617_b3fadc1d-0db4-4da8-8433-818493aa2ab2_145_dldesign_0_cycle1_af2pred (protein)
chain: LQETADKAIEAANKLAELDPEVGDALKTAAETALAQGNEAQARAVKNMAESAYKYFSAKAEAAKAAAEAAA
B35: design_617_b3fadc1d-0db4-4da8-8433-818493aa2ab2_206_dldesign_0_cycle1_af2pred (protein)
chain: ADALTKKTAEAIYQQVKKRAEELLKKAKEGTPELAKELAKELKKIAEANAKALSSLGPLGEEYAKKVKEYAEKVIKEIEKII
B36: design_616_e8336982-fa4d-4d7c-b06f-9007953e1994_1283_dldesign_0_cycle1_af2pred (protein)
chain: AAAAAAAAAARAALRAELLALAEEGAKKVLAGEISLGEAVKAIMEAGAADPEAANEAAAYLIRTVMQATQAA
B37: design_617_b3fadc1d-0db4-4da8-8433-818493aa2ab2_224_dldesign_0_cycle1_af2pred (protein)
chain: AEAQALLDQAKAYLAQGTALFQSDPSLSSQALQQFGLAYIYASRAAALATAAGDTATADAAKAVQDQALANMQAIAAS
B38: design_616_e8336982-fa4d-4d7c-b06f-9007953e1994_1581_dldesign_0_cycle1_af2pred (protein)
chain: EEARREELARKAEEKAEEIAKRLAKEGKSVEEIVEEAERYAKELLRPESEEVREEAAGRAANAAVRAYAKVSLELSA

Target: CD276, Q5ZPR3
Sequence (Q5ZPR3 whole entry): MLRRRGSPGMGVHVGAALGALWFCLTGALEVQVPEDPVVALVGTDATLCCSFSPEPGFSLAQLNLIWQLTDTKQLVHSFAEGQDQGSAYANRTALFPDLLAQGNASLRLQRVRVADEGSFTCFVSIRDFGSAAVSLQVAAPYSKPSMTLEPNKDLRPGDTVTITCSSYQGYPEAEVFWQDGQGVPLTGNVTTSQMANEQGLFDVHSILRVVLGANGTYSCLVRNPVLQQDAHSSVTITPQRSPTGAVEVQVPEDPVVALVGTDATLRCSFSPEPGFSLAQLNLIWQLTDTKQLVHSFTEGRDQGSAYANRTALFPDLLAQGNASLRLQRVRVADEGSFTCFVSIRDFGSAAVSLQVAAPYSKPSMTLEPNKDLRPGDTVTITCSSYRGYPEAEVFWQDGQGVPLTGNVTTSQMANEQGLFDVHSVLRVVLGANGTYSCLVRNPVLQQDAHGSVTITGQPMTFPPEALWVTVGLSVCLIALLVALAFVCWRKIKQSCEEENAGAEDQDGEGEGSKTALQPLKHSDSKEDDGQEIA

Row | Binder | binding in a display sort
1 | B1 | not found
2 | B2 | not found
3 | B3 | not found
4 | B4 | not found
5 | B5 | not found
6 | B6 | not found
7 | B7 | not found
8 | B8 | not found
9 | B9 | not found
10 | B10 | not found
11 | B11 | not found
12 | B12 | not found
13 | B13 | not found
14 | B14 | not found
15 | B15 | not found
16 | B16 | not found
17 | B17 | not found
18 | B18 | binds (active)
19 | B19 | not found

Row | Binder | binding in a display sort
20 | B20 | not found
21 | B21 | not found
22 | B22 | not found
23 | B23 | not found
24 | B24 | not found
25 | B25 | not found
26 | B26 | not found
27 | B27 | not found
28 | B28 | not found
29 | B29 | not found
30 | B30 | not found
31 | B31 | not found
32 | B32 | not found
33 | B33 | not found
34 | B34 | not found
35 | B35 | not found
36 | B36 | not found
37 | B37 | not found
38 | B38 | not found
